The sample as a whole holds a higher share of hits than the screen did.
RECQ1 inh-1: inhibitors of human RECQ1 DNA helicase | 0.54% of 240,000 active | RECQ1 DNA unwinding, red fluorescence kinetic read | Potency, µM (series often up to 57.3 µM), inactives show at the highest dose activity, negative = inhibition, most hits filed as inhibitors | P46063;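 also: plate controls were vehicle for no effect and no enzyme for full effect; nearly all actives have a fitted effect of over 30% in size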
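50 nM RECQ1T1 preincubated 15 min with compound in Tris pH 8.0 buffer with MgCl2, DTT, Tween-20 and 2.5 ug/ml poly(dI-dC); started with 200 nM TAMRA/BHQ-2 forked duplex and 2 mM ATP. Unwinding read as fluorescence (525/598 nm), two reads 2 h apart.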
APE1 inh: inhibitors of human APE1 endonuclease | recombinant APE1, TAMRA/BHQ-2 abasic DNA cleavage fluorescence | Potency, µM (top dose mostly 65.8 µM), without a hit: at the top dose activity change, negative = inhibition, hits mostly inhibitors | 0.35% of 350,000 active | P27695;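 also: plate controls were vehicle for no effect and reference inhibitor for full effect; nearly all actives have a fitted effect of over 55% in size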
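Endonuclease cleavage of a quenched abasic-site DNA duplex (50 nM) by APE1 (0.75 nM) was tracked by TAMRA dequenching. Compounds were preincubated with enzyme 15 min at room temperature; data normalized to buffer-only and DMSO wells plus NSC13755 control.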
GCN5L2 inh: blocks human GCN5L2 histone acetyltransferase; Q92830; GCN5L2 HAT assay, ThioGlo1 CoA-SH fluorescence; Potency, µM (doses to about 58.9 µM), for inactives: at the top dose activity change, negative = inhibition, usual class: inhibitors; 0.21% of 390,000 active
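Free CoA generated was detected with ThioGlo1 (50uM) fluorescence at Ex340nm/Em540nm, read immediately and after 20 min at room temperature. Enzyme, 20 nM in HEPES pH 7.5 buffer, saw compounds 15 min before adding 75uM H3(1-25) peptide and 70uM acetyl-CoA.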
JMJD2E inh: inhibitors of human JMJD2E histone demethylase. B2RXH2. JMJD2E catalytic domain, FDH-coupled NADH fluorescence (FDH is formaldehyde dehydrogenase). Potency, µM (doses to about 57.1 µM), inactives show at the highest dose activity change, negative = inhibition, hits mostly inhibitors. 1.6% of 230,000 active; active = well fitted inhibition curve with a large enough effect, not every such curve was filed as active; inconclusive = small, poorly fitted or top-dose-only effect, or another doubt; inactive = no such curve, though single readings can be large or run the other way;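 also: 0% = wells with enzyme and -100% = buffer wells without enzyme; nearly all actives have a fitted effect of over 50% in size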
L3MBTL1 block: L3MBTL1 (human) inhibition; AID 485360; Potency, µM (series often up to 57.1 µM), for inactives: at the highest dose activity, negative = inhibition, most hits filed as inhibitors; 0.66% of 230,000 active; AlphaScreen L3MBTL1–H3K9me1 peptide binding; Q9Y468; also: nearly all actives have a fitted effect of over 60% in size
Target sequence (Q9Y468 whole entry, looked up): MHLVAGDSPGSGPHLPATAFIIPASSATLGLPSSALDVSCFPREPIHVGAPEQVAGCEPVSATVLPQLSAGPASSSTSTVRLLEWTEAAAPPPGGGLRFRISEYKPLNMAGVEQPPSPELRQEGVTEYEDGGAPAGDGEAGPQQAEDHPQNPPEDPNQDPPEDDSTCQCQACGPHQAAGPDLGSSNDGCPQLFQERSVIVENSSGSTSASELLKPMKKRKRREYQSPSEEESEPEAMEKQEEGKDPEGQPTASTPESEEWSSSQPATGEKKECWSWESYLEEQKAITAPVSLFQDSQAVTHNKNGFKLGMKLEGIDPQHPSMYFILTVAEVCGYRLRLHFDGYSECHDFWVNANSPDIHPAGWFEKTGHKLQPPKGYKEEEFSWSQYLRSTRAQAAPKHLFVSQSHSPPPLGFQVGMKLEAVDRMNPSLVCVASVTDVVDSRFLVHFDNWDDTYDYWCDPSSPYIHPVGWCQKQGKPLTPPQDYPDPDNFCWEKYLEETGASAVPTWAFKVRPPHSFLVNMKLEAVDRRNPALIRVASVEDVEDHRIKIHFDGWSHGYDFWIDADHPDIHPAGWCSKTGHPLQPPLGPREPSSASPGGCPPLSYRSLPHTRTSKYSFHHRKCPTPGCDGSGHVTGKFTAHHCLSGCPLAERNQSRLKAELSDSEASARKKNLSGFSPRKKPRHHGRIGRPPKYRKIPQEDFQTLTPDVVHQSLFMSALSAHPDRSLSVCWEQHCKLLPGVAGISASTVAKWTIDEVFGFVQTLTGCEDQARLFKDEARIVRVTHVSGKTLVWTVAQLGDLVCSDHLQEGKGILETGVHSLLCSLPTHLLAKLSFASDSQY
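AlphaScreen assay: L3MBTL1 (50 nM final) was preincubated 30 min at room temperature with biotinylated H3(1-15)K9me1 peptide (75 nM final), then 30 min with library compounds; streptavidin donor and nickel chelate acceptor beads (10 ug/mL final) added, 30 min dark.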
BLM helicase inh: inhibitors of human Bloom syndrome helicase BLM. 0.2% of 350,000 active. Potency, µM (top dose mostly 56.1 µM), without a hit: top-dose activity change, negative = inhibition, actives largely listed as inhibitors. recombinant BLM DNA unwinding, fluorescence dequenching. AID 2528;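 also: plate controls were vehicle for no effect and no enzyme for full effect; nearly all actives have a fitted effect of over 35% in size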
RECQ1 inh conf: confirmation of human RECQ1 helicase inhibitors; shares compounds with RECQ1 inh-1; RECQ1 helicase DNA unwinding, fluorescence; Potency, µM (titrated, usually from 229 µM), without a hit: at the top dose activity change, negative = inhibition, most hits filed as inhibitors; 28% of 610 active; also: nearly all actives have a fitted effect of over 45% in size
RECQ1 ADP FP: ADP displacement flagged in RECQ1 inhibitor counter-screen. AID 2711. ADP fluorescence polarization displacement counterscreen. Potency, µM (titrated, usually from 228 µM), without a hit: top-dose activity change, negative = inhibition, most hits filed as inhibitors. shares compounds with RECQ1 inh-1. 27% of 530 active; also: nearly all actives have a fitted effect of over 45% in size
RECQ1 inh-2: RECQ1 helicase inhibition confirmed, round 2; recombinant RECQ1 DNA unwinding, red fluorescence; shares compounds with RECQ1 inh-1; 15% of 1,100 active; AID 504841; Potency, µM (titrated, usually from 119 µM), inactives show top-dose activity, negative = inhibition, actives largely listed as inhibitors; also: nearly all actives have a fitted effect of over 50% in size
An asterisk follows results filed as active; ! = repeats disagree; [ ] = another dose, or the depositor's remark. Unless noted, calls follow the shape of the dose curve; as a rule, active = well fitted curve in the direction sought with a large enough effect; inconclusive = small, poorly fitted or top-dose-only effect, or another doubt; inactive = no such curve, though single readings can be large; an effect the other way counts as inactive or inconclusive. Unless noted, % is scaled to controls: 0 for no effect and ±100 for the full control effect; potency is read from the fitted curve at half-maximal effect.

For Oc1ccccc1-c1nnc(SCCN2CCOCC2)n1Cc1ccccc1 the results were RECQ1 inh-1 1.6µM*, APE1 inh -1%, GCN5L2 inh -6%, JMJD2E inh inconclusive, L3MBTL1 block -10%, BLM helicase inh 0%, RECQ1 inh conf 8%[114 µM], RECQ1 ADP FP -10%[91.9 µM] and RECQ1 inh-2 inconclusive.
For O=C(N/N=C/c1ccc(-c2ccccc2[N+](=O)[O-])o1)c1cncc(Br)c1 the results were RECQ1 inh-1 -4%, APE1 inh 16%, GCN5L2 inh -10%, JMJD2E inh -17%, L3MBTL1 block -6% and BLM helicase inh -11%.
CC(C)C(=O)Nc1ncc(Cc2ccc(Cl)cc2)s1 was read as RECQ1 inh-1 -9%, APE1 inh 4%, GCN5L2 inh -2%, JMJD2E inh -25%, L3MBTL1 block 35% and BLM helicase inh -10%.
CC(C)c1nc(SCC(=O)Nc2cccc3ccccc23)n[nH]1 was read as APE1 inh 19%, GCN5L2 inh 0% and L3MBTL1 block 0%.
For COc1ccc(-c2csc(NC(=O)c3ccccc3NS(=O)(=O)c3ccc(C)cc3)n2)cc1 the results were RECQ1 inh-1 inconclusive, APE1 inh -6%, GCN5L2 inh -29%, JMJD2E inh inconclusive, L3MBTL1 block -8% and BLM helicase inh -21%.
For O=C1C=C(NCCO)C(=O)c2cnccc21 the results were RECQ1 inh-1 -4%, APE1 inh inconclusive, JMJD2E inh -26% and BLM helicase inh inconclusive.
`CC1=Nc2ccccc2/C1=C\c1nc(-c2ccc(F)cc2)oc1O` gave RECQ1 inh-1 inconclusive, APE1 inh 9%, GCN5L2 inh -6%[0.501 µM], JMJD2E inh inconclusive, BLM helicase inh -19% and RECQ1 inh-2 inconclusive.
`CCCc1nc2oc(C(=O)OCC)c(N)c2c2c1COC(C)(C)C2` gave RECQ1 inh-1 inconclusive, APE1 inh inconclusive, GCN5L2 inh inconclusive, JMJD2E inh inconclusive, L3MBTL1 block -2%, BLM helicase inh 0% and RECQ1 inh-2 -9%.
Screening CCc1ccc(OCC(=O)NC2CC(C)(C)NC(C)(C)C2)cc1 returned RECQ1 inh-1 inconclusive, APE1 inh -6%, GCN5L2 inh -6%, JMJD2E inh 2%, L3MBTL1 block 3%, BLM helicase inh -3% and RECQ1 inh-2 13%.
Screening O=[N+]([O-])c1ccc(Sc2cccc[n+]2[O-])c2nonc12 returned RECQ1 inh-1 inconclusive, APE1 inh inconclusive, GCN5L2 inh 16µM*, JMJD2E inh 57%, L3MBTL1 block inconclusive, BLM helicase inh inconclusive and RECQ1 inh-2 25µM*.
For COCCCOc1ccnc(CS(=O)c2nc3ccccc3[nH]2)c1C (centres undefined) the results were RECQ1 inh-1 -2%, APE1 inh -5%, GCN5L2 inh -12% and BLM helicase inh -1%.
`N#Cc1c(-c2ccco2)cc(C2CC2)nc1SCC(=O)c1ccccc1` gave RECQ1 inh-1 -9%, APE1 inh -5%, GCN5L2 inh -16%, JMJD2E inh 3%, L3MBTL1 block -4% and BLM helicase inh inconclusive.
CCCc1cc2c(c(=O)o1)C(O)C1OC1C2=O (centres undefined) was read as RECQ1 inh-1 -14%[11.5 µM], APE1 inh 4%[12.4 µM] and BLM helicase inh 2%[12.4 µM].
Screening COc1ccc(C2CC(=O)c3cnc(NC(=O)c4ccco4)nc3C2)cc1 (centres undefined) returned APE1 inh 20%, GCN5L2 inh -3% and BLM helicase inh 2%.
`O=C1/C(=C/c2ccco2)Oc2c1ccc(O)c2CN1CCCCC1` gave RECQ1 inh-1 inconclusive, APE1 inh inconclusive, GCN5L2 inh -15%, JMJD2E inh inconclusive, L3MBTL1 block inconclusive, BLM helicase inh -4% and RECQ1 inh-2 -17%.
`CN(Cc1ccccc1)c1nc(CN2CCOCC2)nc2scc(-c3ccccc3)c12` gave RECQ1 inh-1 0%, APE1 inh -1%, GCN5L2 inh -7%, JMJD2E inh -23%, L3MBTL1 block -20% and BLM helicase inh -5%.
CC1(C)CC2CC(C)(CN2S(=O)(=O)c2ccc(C(=O)Nc3cccc(S(=O)(=O)N4CCOCC4)c3)cc2)C1 (centres undefined) was read as RECQ1 inh-1 -2%, APE1 inh -1%, GCN5L2 inh -5%, JMJD2E inh 0%, L3MBTL1 block -12%, BLM helicase inh -8%, RECQ1 inh conf -12% and RECQ1 ADP FP 1%.
Screening Nc1c(C(=O)Nc2ccc(F)cc2)sc2nc(-c3ccco3)ccc12 returned RECQ1 inh-1 22µM*, APE1 inh inconclusive, GCN5L2 inh -10%, JMJD2E inh inconclusive, L3MBTL1 block 3%, BLM helicase inh -14% and RECQ1 inh-2 -16%.
`O=C(Nn1c(Cc2ccccc2)nc2ccccc2c1=O)c1c(O)c2cccc3c2n(c1=O)CCC3` gave RECQ1 inh-1 inactive, APE1 inh 1%, GCN5L2 inh 25%, JMJD2E inh 3%, L3MBTL1 block 9%, BLM helicase inh -3%, RECQ1 inh conf inconclusive and RECQ1 ADP FP inconclusive.
For COc1cc(/C=N/NC(=S)NC2CC3C=CC2C3)cc(OC)c1OC (centres undefined) the results were RECQ1 inh-1 -7%, APE1 inh -4%, GCN5L2 inh -26%, JMJD2E inh -14%, L3MBTL1 block -18% and BLM helicase inh -10%.
`Oc1c(CN2CCCCC2)cc(Br)c2cccnc12` gave RECQ1 inh-1 14%, APE1 inh 13%, GCN5L2 inh -3%, JMJD2E inh inconclusive, L3MBTL1 block inconclusive and BLM helicase inh -7%.
For Nc1ccc2nc(-c3ccccc3)[nH]c2c1 the results were RECQ1 inh-1 -9%, APE1 inh 0%, GCN5L2 inh inconclusive, JMJD2E inh inconclusive, L3MBTL1 block 0% and BLM helicase inh -5%.
For CCc1[nH]c(C(=O)O)c(C)c1C(=O)OC the results were RECQ1 inh-1 -5%, APE1 inh 14%, GCN5L2 inh -9%, JMJD2E inh -1%, L3MBTL1 block 5% and BLM helicase inh -6%.

High-throughput results from PubChem BioAssay.
